Source: PubChem
CYP2C19 activ – activators of human cytochrome P450 2C19; recombinant CYP2C19, luciferin-H EGE luminescence; hits give high values; 0 = fully inhibited enzyme, 1 = untreated enzyme; activation factor at 5 µM; 96,000 tested, under 10 active; AID 1025;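 active means activation factor of at least 2 at 5 µM in the primary screen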
CYP2C19 inhib – blocks human cytochrome P450 2C19 | P33261 | CYP2C19 Supersomes, luciferin-H EGE luminescence, 30 min | inhibition, % at 5 µM | 21% of 96,000 active | AID 778;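 active means CYP2C19 inhibition above a set limit at 5 µM in the primary screen, cut at about 50% in these data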
CYP2C9 inh – human CYP2C9 inhibition. AID 777. CYP2C9 Supersomes, luciferin-H conversion, luminescence. P11712. 20% of 96,000 active. inhibition, % at 5 µM;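 active means blocking of liver enzyme CYP2C9 beyond about 50% at 5 µM, limit read from the data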
sEH inh – blocks human soluble epoxide hydrolase activity. recombinant human sEH enzymatic activity assay. inhibition, % at 2 µM. P34913. 0.34% of 91,000 active; in the data active means inhibition above about 80%
Target sequence (P34913 whole entry, looked up): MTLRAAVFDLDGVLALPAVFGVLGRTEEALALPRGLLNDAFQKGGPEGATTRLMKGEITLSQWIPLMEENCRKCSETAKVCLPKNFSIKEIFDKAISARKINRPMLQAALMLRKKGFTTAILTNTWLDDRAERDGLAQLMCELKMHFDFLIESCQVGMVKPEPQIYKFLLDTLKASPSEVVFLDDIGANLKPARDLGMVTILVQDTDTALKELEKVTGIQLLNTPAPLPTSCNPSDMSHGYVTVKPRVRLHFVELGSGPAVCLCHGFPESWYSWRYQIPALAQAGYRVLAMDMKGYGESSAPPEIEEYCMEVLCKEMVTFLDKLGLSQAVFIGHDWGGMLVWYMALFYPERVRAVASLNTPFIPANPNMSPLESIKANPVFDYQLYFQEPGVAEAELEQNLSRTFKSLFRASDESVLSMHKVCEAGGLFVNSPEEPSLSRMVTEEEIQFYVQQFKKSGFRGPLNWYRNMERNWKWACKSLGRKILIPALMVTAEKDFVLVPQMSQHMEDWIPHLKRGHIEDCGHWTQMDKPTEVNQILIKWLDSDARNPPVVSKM
sEH act – activators of human soluble epoxide hydrolase | purified human sEH enzymatic activity, activator screen | activation, % at 2 µM | 0.04% of 91,000 active; in the data active means activation above about 37%
CYP2C9 activ – activators of human CYP2C9; 1.4% of 96,000 active; P11712; activation factor at 5 µM; AID 1024; recombinant CYP2C9, luciferin-H conversion, luminescence; hits give high values; factor 1 = untreated enzyme, 0 = blocked;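 active means activation factor of 2 or more for CYP2C9 at a 5 µM dose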
Of the large screens only hits and unclear results are named; the others gave an inactive call. Compounds with a hit are over-represented: about 27% of the library has one in this group of screens.

C=CCSc1nnc(-c2cc3c(-c4ccccc4)nn(C)c3s2)n1C	CYP2C19 inhib 54.8
O=C(COc1ccc2ccccc2c1CN1CCOCC1)N1CCc2ccccc21	none
COc1ccc(OC)c(NC(=O)C(Sc2ccccc2)c2ccccc2)c1 (stereo unspecified)	CYP2C19 inhib 56
CCOC(=O)c1ccc(N2CSC3=C(C#N)C(c4ccc(OC)cc4OC)CC(=O)N3C2)cc1 (stereo unspecified)	CYP2C19 inhib 51.5, CYP2C9 inh 91.3
Cc1cc2c(C)c(C)c(=O)[nH]c2cc1N	none
COCCn1nnnc1C(c1ccc(Cl)cc1)N1CCSCC1 (stereo unspecified)	CYP2C19 inhib 79
COc1ccc(C2C3=C(CCCC3=O)Nc3nc4ccccc4n32)cc1OC (stereo unspecified)	none (no result: CYP2C19 activ, CYP2C19 inhib, CYP2C9 inh, CYP2C9 activ)
CN(C)c1ccc(NC(=O)CN2CCC(N3CCCCC3)CC2)cc1	none
CC1CC1C(=O)OCc1cc(=O)n2cc(Br)ccc2n1 (stereo unspecified)	CYP2C19 inhib 63.2
COc1ccc(NC(C)=O)cc1NC(=O)CSc1nc2ncccc2[nH]1	CYP2C9 inh 56
NC(=O)NC(=O)CSc1cccc(C(F)(F)F)c1	none (no result: CYP2C19 activ, CYP2C19 inhib, CYP2C9 inh, CYP2C9 activ)
Cc1ccc(-c2ccc(/C=N/NC(=O)CN3CCCC3)o2)cc1Cl	none
CCN1CCN(Cc2ccc3c(c2)Cc2ccccc2-3)CC1	none (no result: sEH inh, sEH act)
COc1cccc(NC(=O)COc2ccc(S(=O)(=O)NC(C)C)cc2)c1	none (no result: CYP2C19 activ, CYP2C19 inhib, CYP2C9 inh, CYP2C9 activ)
COC(=O)c1sc2ccccc2c1NC(=O)c1cccs1	CYP2C9 inh 60
CCOc1ccc(C2=Cc3cc(OC)c(OC)cc3C(=C(Cl)Cl)O2)cc1	none
COC(=O)c1c(S(=O)(=O)NCc2ccccc2)sc(C(=O)O)c1C	CYP2C9 inh 61.6
O=C(C1CCCN(c2ncccn2)C1)N1CCc2ccccc21 (stereo unspecified)	CYP2C19 inhib 84, CYP2C9 inh 72
CSc1nc(SCC(=O)NCc2ccco2)c2c3c(sc2n1)COC(C)(C)C3	none (no result: sEH inh, sEH act)
C=CCn1c(SCC(=O)NCc2ccco2)nnc1-c1ccc2ccccc2n1	CYP2C9 inh 59
Clc1ccc(N=c2ssnc2Cl)cc1	none (no result: CYP2C19 activ, CYP2C19 inhib, CYP2C9 inh, CYP2C9 activ)
COCCOC(=O)c1c(C)oc2ccc(O)c(CN3CCC(C)CC3)c12	CYP2C19 inhib 51 (no result: sEH inh, sEH act)
COC(=O)C1=C(O)/C(=C\c2ccc(CNC(=O)C(=O)Nc3ccc(C)cc3)o2)N=C1C	CYP2C19 inhib 59, CYP2C9 inh 88
O=C(CSc1nnc(CNC(=O)c2c(F)cccc2Cl)o1)c1ccccc1	none (no result: CYP2C19 activ, CYP2C19 inhib, CYP2C9 inh, CYP2C9 activ)
CCOC(=O)C1=C(C)NC2=C(C(=O)CCC2)C1c1coc2ccccc2c1=O (stereo unspecified)	CYP2C19 inhib 65, CYP2C9 inh 68
COC(=O)c1cc2ccccc2c(=O)s1	CYP2C19 inhib 61
O=S(=O)(CCc1ccccc1)/N=C/c1cccs1	none (no result: sEH inh, sEH act)
CCOc1ccccc1NC(=O)N1CCC(n2nnc3cc(C)ccc32)CC1	CYP2C19 inhib 90 (no result: sEH inh, sEH act)
Cc1nccc2[nH]c(=O)c(C(=O)NC3CCCCC3C)cc12 (stereo unspecified)	none (no result: sEH inh, sEH act)
O=C1CSC(c2ccccc2)N1c1nnc(C23CC4CC(CC(C4)C2)C3)s1 (stereo unspecified)	none
CCCCCCOC(=O)C1=C(C)NC(=O)NC1c1ccc(O)cc1 (stereo unspecified)	CYP2C19 inhib 70.3, CYP2C9 inh 80.6
CCn1ccc(C(=O)Oc2ccc(C(C)C)cc2)n1	none
CCOC(=O)N1CCC(N2C(=O)c3ccccc3C2Nc2ccc(C)cc2)CC1 (stereo unspecified)	none
O=C(NCc1ccc2c(c1)OCO2)c1cccc(C(=O)NCc2ccc3c(c2)OCO3)c1	none
CSc1nc(Sc2ccccc2Cl)c2ccccc2n1	none
Cc1ccccc1Cn1c(C(=O)OC(C)C)cc2c1ccn2C	CYP2C19 inhib 53
O/N=C1/C2C3CC4C5C3C1C5C1(OCCO1)C42 (stereo unspecified)	none (no result: sEH inh, sEH act)
N#C/C(=C/N1CCOCC1)c1ccccc1	CYP2C19 inhib 53
COC(=O)C(Cc1ccccc1)NC(=O)CSc1nc(N)cc(=O)[nH]1 (stereo unspecified)	none (no result: sEH inh, sEH act)
O=C(CC12CC3CC(CC(C3)C1)C2)NCC(=O)N1CCc2ccccc2C1	none
COC(=O)C1CCCN1S(=O)(=O)c1ccc2ccccc2c1 (stereo unspecified)	CYP2C9 activ 2.7
O=C(CCCNS(=O)(=O)c1cccc2nsnc12)NCc1ccccc1	none
O=[N+]([O-])c1ccc([C@H](O)[C@H](CO)N=Cc2ccccc2O)cc1	none
COc1ccc(S(=O)(=O)N2CC3CCCN3c3ccc(C(F)(F)F)cc32)cc1 (stereo unspecified)	CYP2C19 inhib 73.4
COc1ccc(NC(=O)CCC(=O)Nc2nnc(C(F)(F)F)s2)c(OC)c1	CYP2C9 inh 65
O=C(CSc1ccc2c(c1)OCCO2)NCC1CCCO1 (stereo unspecified)	none
O=C1CSC(c2ccccc2)N1CC12CC3CC(CC(O)(C3)C1)C2 (stereo unspecified)	none (no result: sEH inh, sEH act)
CCc1ccccc1NC(=O)c1ccc(CN2CCC(Cc3ccccc3)CC2)cc1	CYP2C19 inhib 56.4
O=C(Nc1cccc(Cl)c1)c1ccc(-n2cncn2)c([N+](=O)[O-])c1	CYP2C19 inhib 100, CYP2C9 inh 100
COc1ccccc1NC(=O)c1oc2ccccc2c1NC(=O)c1cc(OC)c(OC)c(OC)c1	none (no result: CYP2C19 activ, CYP2C19 inhib, CYP2C9 inh, CYP2C9 activ)
COc1ccccc1CNC(=O)C1CC(c2c(Cl)cccc2Cl)=NO1 (stereo unspecified)	CYP2C19 inhib 83.8, CYP2C9 activ 2.2
O=C(CNS(=O)(=O)c1ccc(Br)s1)N1CCCC1	CYP2C19 inhib 64.1
Cc1cc(C(=O)OCC(=O)Nc2ccc(S(=O)(=O)N3CCOCC3)cc2)c(C)o1	CYP2C9 inh 72.8
CC(C)Cc1cc(C(=O)N2CCN(C(c3ccccc3)c3ccccc3)CC2)no1	CYP2C9 inh 79
COCCn1c(=S)[nH]c2cc(C(=O)NCC3CCCO3)ccc2c1=O (stereo unspecified)	CYP2C19 inhib 76, CYP2C9 inh 52 (no result: sEH inh, sEH act)
CCOc1ccc2oc(=O)cc(C)c2c1	none
O=C(CN1C2CCCC1CC(NC(=O)c1ccccc1)C2)Nc1nccs1 (stereo unspecified)	none (no result: CYP2C19 activ, CYP2C19 inhib, CYP2C9 inh, CYP2C9 activ)
Cn1cccc1C(=O)OCC(=O)Nc1ccc2c(c1)CCC2	none
CCOC(=O)c1ccccc1NC(=O)c1cc(S(=O)(=O)N2CCOCC2)ccc1F	CYP2C9 inh 59
CCOC(=O)C1CCN(Cc2cn[nH]c2-c2ccccc2)CC1	none
O=C(CN1CCCc2ccccc21)NCc1ccc2c(c1)OCO2	CYP2C19 inhib 98.9 (no result: sEH inh, sEH act)
CC(C)CCOCC(=O)Nc1cccc(C(=O)O)c1	none (no result: sEH inh, sEH act)
Cc1nn(C)c2ncc(C(=O)c3cc(F)ccc3O)cc12	CYP2C19 inhib 95, CYP2C9 inh 68
Cn1cc(C(=O)Nc2cccc(F)c2)cn1	none
CCn1c(=N)n(CC(O)COc2cccc(C)c2)c2ccccc21 (stereo unspecified)	none
